# The entries come from a sample that favours hits as a whole.
# AmpC no deterg – qHTS Inhibitors of AmpC Beta-Lactamase (assay without detergent); P00811; Potency, µM (titrated, usually from 57.1 µM), for inactives: top-dose activity change, negative = inhibition, actives largely listed as inhibitors; AmpC nitrocefin hydrolysis, absorbance 480 nm, 0.0001% Triton; 330,000 tested, 0.52% active;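 also: plate controls were no compound for no effect and no enzyme for full effect; nearly all actives have a fitted effect of over 20% in size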
# Target sequence (P00811 whole entry, looked up): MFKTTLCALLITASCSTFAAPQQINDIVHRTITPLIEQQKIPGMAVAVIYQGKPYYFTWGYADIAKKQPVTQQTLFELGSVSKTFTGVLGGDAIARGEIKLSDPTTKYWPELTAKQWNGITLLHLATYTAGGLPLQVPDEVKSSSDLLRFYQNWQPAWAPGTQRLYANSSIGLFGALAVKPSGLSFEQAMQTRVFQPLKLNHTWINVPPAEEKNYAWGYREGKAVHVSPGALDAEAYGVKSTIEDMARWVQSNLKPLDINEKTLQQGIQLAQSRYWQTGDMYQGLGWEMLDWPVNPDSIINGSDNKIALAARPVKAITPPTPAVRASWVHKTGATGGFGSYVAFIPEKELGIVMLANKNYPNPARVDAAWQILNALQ
#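 20 mM phosphate pH 7.0 + 0.01% (detergent screen) or 0.0001% Triton X-100; 5.3 nM AmpC reagent; cpd preinc 15 min RT; nitrocefin (800 uM stock) to start; A480 q20 s × 4 min; Activity was normalised to no-enzyme and no-compound control wells.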
# AmpC detergent – qHTS Inhibitors of AmpC Beta-Lactamase (assay with detergent); Potency, µM (series often up to 114 µM), inactives show top-dose activity change, negative = inhibition, most hits filed as inhibitors; AmpC hydrolysis of nitrocefin, absorbance 480 nm, 0.01% Triton; 370,000 tested, 0.041% active; P00811;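 also: 0% = no-compound wells and -100% = no-enzyme wells; nearly all actives have a fitted effect of over 25% in size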
#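 20 mM phosphate pH 7.0 + 0.01% (detergent screen) or 0.0001% Triton X-100; 5.3 nM AmpC reagent; cpd preinc 15 min RT; nitrocefin (800 uM stock) to start; A480 q20 s × 4 min; Activity was normalised to no-enzyme and no-compound control wells.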
# * = called active by the depositor; ? = inconclusive; · = not tested or not shown. Calls follow the shape of the dose curve; as a rule, active = well fitted curve in the direction sought with a large enough effect; inconclusive = small, poorly fitted or top-dose-only effect, or another doubt; inactive = no such curve, though single readings can be large; an effect the other way counts as inactive or inconclusive. Potency is read from the fitted curve at half-maximal effect.
SMILES,AmpC no deterg,AmpC detergent
COc1cc(C2NC(=S)NC(C)=C2C(=O)c2ccccc2)ccc1O (stereo not given),14.1µM*,-4.7%
NC(=O)c1ccsc1NC(=O)c1ccc2c(c1)CCCC2,-25.1%,-12.3%
O=C(O)c1c2c(nc3ccc(S(=O)(=O)N4CCC(C(=O)NC5CCCC5)CC4)cc13)CCCCC2,25.1µM*,-13.9%
C=CCNc1ncnc2c1[nH]c1ccc(C)cc12,12.6µM*,?
CC(C)c1ccc(OCC(=O)N(Cc2cccs2)C2CCS(=O)(=O)C2)cc1 (stereo not given),·,-12.9%
CCOC(=O)c1cccc(NC(=O)CC(c2ccc(F)cc2)N2Cc3ccccc3C2=O)c1 (stereo not given),·,24.4%
Cc1ccc(N=C2NC(=O)/C(=C/C=C/c3ccco3)S2)cc1,-57.6%,-1.7%
COc1ccc(N=C2NC(=O)/C(=C/c3ccco3)S2)cc1,11.2µM*,1.6%
O=C(NCCN1CCOCC1)c1cc(-c2ccc(Cl)cc2)on1,-1.5%,3.3%
Cc1ccc(C)c(NS(=O)(=O)c2ccc3oc(=O)ccc3c2)c1,-2.1%,5.4%
COc1ccc(NC(=O)c2c(NCc3ccc(N(C)C)cc3)sc3c2CCC3)cc1,·,-5.1%
N#Cc1c(NC(=O)CS(=O)(=O)c2ccc(Cl)cc2)sc2c1CCCCC2,·,-1.8%
Cc1ccc(-c2nnn3c2nc(NCC(C)c2ccccc2)c2ccccc23)cc1 (stereo not given),·,1.3%
COc1ccc(OC)c(NC(=O)c2nnn(Cc3ccc(Br)cc3F)c2N)c1,0.794µM*,?
CCc1cccc(-n2c(=O)c3cccnc3n2CC(=O)Nc2ccc(F)c(C)c2)c1,·,5.8%
COC(=O)C1CCN(c2c([N+](=O)[O-])cc(C(F)(F)F)cc2[N+](=O)[O-])CC1,0.251µM*,2.8%
CCOC(=O)N1CCC(NC(=O)Cn2cc3c(n2)CCCC3)CC1,2.82µM*,?
Cc1ccc(S(=O)(=O)N2CCN(CCC#N)CC2)cc1,-6.3%,6.3%
O=C(O)CCc1cc(I)c(Oc2ccc(O)c(I)c2)c(I)c1,-38.0%,-3.5%
CCOc1ccc(CC(=O)Nc2c(C(=O)Nc3ccc(OC)cc3OC)oc3ccccc23)cc1,·,7.6%
Cc1c(C(=O)OCC(=O)Nc2cccc(S(N)(=O)=O)c2)oc2c1ccc1ccccc12,11.2µM*,-2.5%
CCOc1ccc(S(=O)(=O)Nc2ncn[nH]2)cc1,-12.0%,-13.7%
CCOc1ccc(S(=O)(=O)Nc2cc(Sc3ncn[nH]3)c3oc(=O)sc3c2)cc1,5.62µM*,-6.6%
C/C(=N\NC(=O)CSCc1ccccc1Cl)c1cccc(NC(=O)c2ccccc2)c1,22.4µM*,-4.9%
CCCS(=O)(=O)c1ncc(Cl)c(C(=O)N2CCN(c3ccc(OC)cc3)CC2)n1,·,10.5%
SMILES,AmpC no deterg,AmpC detergent
Cc1ccc(-c2noc(-c3ccc(NC4CCCC4)c([N+](=O)[O-])c3)n2)cc1,·,-1.5%
COc1cccc(-c2nc(SCC(=O)NC3CCCC3)c(-c3ccc(F)cc3)[nH]2)c1,·,18.7%
Cc1cc(Br)ccc1NC(=O)C1(S(=O)(=O)c2ccc(Cl)cc2)CC1,·,17.8%
Cc1ccc2occ(CC(=O)N(Cc3ccc(Cl)cc3)C3CCS(=O)(=O)C3)c2c1 (stereo not given),·,-0.6%
O=C(NCc1ccco1)C1CCN(c2nnc(-n3cccc3)s2)CC1,0.794µM*,3.9%
Nc1ccccc1Nc1ccc([N+](=O)[O-])cc1[N+](=O)[O-],-14.6%,?
N#CC1=C(N)Oc2cc(O)c(C=Nc3ccccc3)cc2C1c1ccccc1 (stereo not given),-18.2%,-4.8%
Cc1cc(C)cc(OCc2cc(=O)n3c4c(sc3n2)CCCC4)c1,·,-0.4%
Cc1ccccc1NC1=C(Cl)C(=O)OC1OC(=O)c1ccco1 (stereo not given),-40.9%,?
O=C(CSc1nnc(SCc2cccc3ccccc23)s1)c1ccc2c(c1)OCO2,25.1µM*,-8.9%
Cc1cccc(NC(=O)Nc2ccc(S(N)(=O)=O)cc2)c1,-44.5%,1.7%
C/C(=N\Nc1ccc(Cl)c(Cl)c1)c1ccc(-n2ccnc2)cc1,14.1µM*,-0.4%
Cc1ccc2nc(N=C(N)N)nc(C)c2c1,10µM*,-1.8%
CCCOc1ccc(CNC(=O)C(CC)n2nc(C)c3sc4ccccc4c3c2=O)cc1 (stereo not given),·,-3.6%
CCOc1ccc(NS(=O)(=O)c2ccc3[nH]c4c(c3c2)CCCCC4)cc1,·,25.8%
COc1ccc(-n2c(/C=C/c3cccc(C(F)(F)F)c3)nc3ccccc3c2=O)cc1Cl,·,0.3%
Cc1cccc(N=C2NC(=O)/C(=C/c3cccn3C)S2)c1C,-25.2%,4.1%
Cc1sc2nc(COC(=O)c3ccc(O)cc3)[nH]c(=O)c2c1C,14.1µM*,3.0%
O=c1c(C(c2ccccc2)c2c(O)sc3ccccc3c2=O)c(O)sc2ccccc12,15.8µM*,-2.8%
COc1cccc(NCc2cccn2-c2nnc(N3CCC(C)CC3)s2)c1,·,12.4%
CCCOc1ccccc1NC(=O)CC1Nc2ccccc2NC1=O (stereo not given),17.8µM*,-9.3%
O=C1NC(=O)N(Cc2ccccc2)C(=O)/C1=C\C=C\c1ccco1,-29.7%,3.0%
CC1CCc2nc3ccc(S(=O)(=O)N4CCC(C(=O)NC5CCCC5)CC4)cc3c(C(=O)O)c2C1 (stereo not given),-7.8%,?
CCn1nc(C)c2c(-c3ccccc3)cc(=O)n(C(C)C(=O)Nc3cccc(F)c3)c21 (stereo not given),·,29.5%
COc1ccccc1CCNC(=O)Cc1c(C)c2cc3c(C)coc3cc2oc1=O,·,19.3%
SMILES,AmpC no deterg,AmpC detergent
COc1ccc(CC(=O)NCC(c2cccs2)S(=O)(=O)c2ccc(Cl)cc2)cc1 (stereo not given),·,-1.1%
CCOC(=O)CN1CC23C=CC(O2)C(C(=O)NC2CCCCCC2)C3C1=O (stereo not given),-2.9%,-11.7%
CCOC(=O)c1ccc(CN(Cc2ccc(F)cc2)S(=O)(=O)c2cc(C(=O)Nc3cccc(C(F)(F)F)c3)ccc2F)cc1,·,-5.0%
N#CC1=C(S)N(c2ccccc2)C(c2ccc(-c3ccc(Cl)c(Cl)c3)o2)NC1=O (stereo not given),10µM*,4.8%
CCCOc1ccc(C2NC(=S)NC(C)=C2C(=O)c2ccccc2)cc1OC (stereo not given),?,-10.2%
Cc1nnc(SCc2nnc(-c3ccc(Cl)cc3)o2)n1-c1ccccc1,26.8%,-1.9%
COc1ccc2[nH]cc(CCn3ccc(O)c(C/C=C/c4ccccc4)c3=O)c2c1,15.8µM*,0.0%
Cn1c(SCC(=O)Nc2nccs2)nnc1-c1ccc(S(=O)(=O)N2CCCC2)cc1,-14.8%,-11.5%
O=C1NC(=O)N(c2ccc(Cl)cc2)C(=O)/C1=C\c1ccc(Sc2nc3ccccc3[nH]2)o1,17.8µM*,-7.5%
CCN(CC)S(=O)(=O)c1ccc(OC)c(NC(=O)c2ccc([N+](=O)[O-])cc2)c1,-7.5%,-1.9%
CCC(=O)Nc1cccc(NC(=O)c2ccc3c(c2)OCO3)c1,0.141µM*,1.9%
CCC(=O)N1CCc2cc(S(=O)(=O)CCC(=O)Nc3ccc(OC(F)(F)F)cc3)ccc21,·,-3.4%
CCc1ccccc1NC(=O)CN(Cc1ccccc1)S(=O)(=O)c1ccc2nc(C)sc2c1,·,-0.1%
O=C(Cn1cc2c(n1)CCCC2)NC1CCCCCC1,-58.5%,?
N#CC1=C(N)Oc2c(c(=O)oc3ccccc23)C1c1cccnc1 (stereo not given),-14.7%,-16.7%
